ChEMBL document CHEMBL4513149, “CO-ADD screening of MMV (CH) - MMV compounds” (2021)
Potency and affinity values are given separately.

Tests used:
Klebsiella pneumoniae = details: Concentration 20 uM; ASSAY_TEST Inhibition of Bacterial Growth; detection method Absorption (OD600); MEDIA CAMHB; plate type 384well; NBS; CORNING #3640; time 18 hr
Candida albicans = details: 20 µM
Cryptococcus neoformans = details: Concentration 20 uM; ASSAY_TEST Inhibition of Fungal Growth; detection method Resazurin; Absorption (OD600-OD570); plate type 384well; NBS; CORNING #3640

| SMILES | Inhibition (Klebsiella pneumoniae) | Inhibition (Candida albicans) | Inhibition (Cryptococcus neoformans) |
| --- | --- | --- | --- |
| Cc1cc(Cl)ccc1NC(=O)CCc1ccc(S(=O)(=O)NCC(C)C)cc1 | 8.81% | 1.81% | -9.04% |
| CC(C)=CCC/C(C)=C\CNCCNC1C2CC3CC(C2)CC1C3 (stereo not drawn) | 18.7% | 2.31% | 16.24% |
| C[C@H](c1ccc2c(c1)CCCC2)N(C)c1ncc2c(N)nc(N)nc2n1 | 18.37% | 3.88% | -9.74% |
| COc1cc(Br)cc2cc(C(=O)Nc3cccc(C(F)(F)F)c3)c(=O)oc12 | 7.93% | 3.09% | -6.76% |
| NCC(=O)N1CCn2c(nc(-c3ccccc3)c2Nc2ccc3c(c2)OCO3)C1 | 4.52% | 3.31% | 7.53% |
| COc1ccc(OC(C)C(=O)Nc2ccc(Cl)cc2C)cc1 (stereo not drawn) | 4.92% | 7.33% | 5.96% |
| O=C(Nc1c(O)cccc1-c1nc2c(C(=O)O)cccc2o1)c1cc(-c2ccccc2)on1 | -9.4% | 3.49% | -10.86% |
| CC1CS(=O)(=O)CCN1/N=C/c1ccc([N+](=O)[O-])o1 (stereo not drawn) [NIFURTIMOX] | 15.43% | 4.12% | 5.99% |
| O=C(NCc1cc(Cl)cc(Cl)c1)c1c(C(F)(F)F)nc2ccccn12 | 15.19% | 8.03% | -5.43% |
| O=C(OCc1ccccc1)N1CCC(c2cc(-c3ccncc3)c(-c3ccc(F)cc3)[nH]2)CC1 | 6.24% | 3.85% | -11.48% |
| O=C(N[C@H](Cc1ccccc1)C(=O)Nc1ccccc1N1CCOCC1)c1cccs1 | 11.64% | 3.1% | -4.85% |
